Each structure is given as a SMILES string. Calls of active or inactive are those of the source.

We go through five compounds from PubChem BioAssay.

One test has as its target Albumin (Bos taurus) (UniProt P02769). The test is described as follows: bovine serum albumin binders on microarray, profiling panel, artefact control for SMM control protein annotation, biochemical, small-molecule microarray, Alexa647 label, 635/667 nm fluorescence (AID 1118).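 Further: score merges 667 nm emission intensity and signal-to-noise per printed compound spot.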 Particulars: BSA-A647 binding, fluorescence 635 nm, higher = more signal.
A short description of test [1]: small-molecule microarray binders of probe aXIP, primary screen, biochemical, NeuroSMM set, 635/667 nm fluorescence (AID 1119).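 Further: probe is the protein aXip251-270 applied at 1 µg/mL to compound-printed slides; binding of probe to printed compounds measured as 667 nm fluorescence plus signal to noise.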 Particulars: higher = more signal, called active from +8 up or from −8 down.
A short description of test [2]: small-molecule binders of probe aNOTCH3, primary screen, biochemical, small-molecule microarray, 635/667 nm fluorescence (AID 1120).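 Further: probe is a biotin-tagged antibody raised against NOTCH3 rather than NOTCH3 protein; score merges spot fluorescence near 667 nm with spot signal to noise.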 Particulars: higher = more signal.
Test [3] in a line: small-molecule binders of probe aNOTCH2, primary screen, biochemical, small-molecule microarray, 635/667 nm fluorescence (AID 1121).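 Further: score merges feature fluorescence read at 667 nm with its signal to noise.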 Particulars: higher = more signal.
The target of test [4] is Carbonic anhydrase 2 (Homo sapiens) (UniProt P00918). The test is described as follows: CAII small-molecule binders, profiling panel, biochemical, small-molecule microarray, Alexa647-labelled CAII (AID 1122). The conditions noted are these: CAII-A647 binding fluorescence, higher = more signal.
The nature of test [5]: COS7 lysate on small-molecule microarray, probe aHis, 635 nm (AID 1123).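 Further: z-score combines 667nm fluorescence intensity with signal-to-noise per printed compound spot.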 Particulars: COS7 cell lysate, fluorescence, higher = more signal.
The nature of test [6]: compound binding in COS7 lysate, probe aLAP1, primary screen, cell lysate, small-molecule microarray (AID 1124).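 Further: lysate comes from COS7 cells expressing LAP1 and is applied at 0.3 µg/mL; score merges spot fluorescence near 667 nm with signal-to-noise over triplicate slides.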 Particulars: probe aLAP1, fluorescence, higher = more signal.
The next test deals with Sam68 (KHDRBS1). The test is described as follows: Sam68 small-molecule binders, primary screen, biochemical, small-molecule microarray, 635 nm fluorescence (AID 1125).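 Further: score merges 667 nm channel intensity with signal to noise over triplicate slides.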 The conditions noted are these: small-molecule microarray binding, higher = more signal.
Test [7] relates to Chordin-like protein 2 (CHRDL2). The test is described as follows: CHRDL2 small-molecule binders, primary screen, biochemical, small-molecule microarray, 635 nm fluorescence (AID 1126).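 Further: printed compound slides probed with Chrdl2 protein at 4 µg/mL for 1 h at 4 C; score merges 667 nm emission intensity with signal to noise over three replicate slides.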 The conditions noted are these: small-molecule microarray binding, fluorescence 635 nm; higher = more signal.
The target in test [8] is Concanavalin-A (Canavalia ensiformis) (UniProt P02866). The test is described as follows: ConA small-molecule binders, primary screen, artefact control for SMM control protein annotation, biochemical, small-molecule microarray, Alexa647 label, 635 nm (AID 1127).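 Further: z combines 667 nm emission intensity with signal-to-noise across three replicate slides.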 Particulars: ConA-A647 binding fluorescence, higher = more signal.
Sequence of Concanavalin-A (Canavalia ensiformis) (P02866 whole entry, looked up): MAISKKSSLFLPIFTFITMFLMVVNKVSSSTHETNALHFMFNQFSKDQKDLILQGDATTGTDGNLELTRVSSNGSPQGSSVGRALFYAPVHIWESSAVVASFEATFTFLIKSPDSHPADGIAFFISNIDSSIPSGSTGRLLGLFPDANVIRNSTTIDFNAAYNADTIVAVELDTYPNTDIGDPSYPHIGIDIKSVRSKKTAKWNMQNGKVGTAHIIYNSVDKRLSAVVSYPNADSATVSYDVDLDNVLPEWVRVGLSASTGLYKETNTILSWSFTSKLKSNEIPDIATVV
Test [9] in a line: anti-His antibody binders, primary screen, artefact control for SMM control protein annotation, biochemical, small-molecule microarray, 635 nm fluorescence (AID 1128).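 Further: score merges feature fluorescence with signal-to-noise for each printed compound spot.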 Particulars: anti-His Alexa647 antibody binding, higher = more signal.
The subject of test [10] is Human papillomavirus type 1a E7 protein (residues 1-88). The test is described as follows: HPV1a E7 small-molecule binders, primary screen, biochemical, small-molecule microarray, residues 1-88, 635 nm (AID 1129). Particulars: small-molecule microarray binding, fluorescence 635 nm; higher = more signal.
In test [11] the target is Focal adhesion kinase 1 (Homo sapiens) (UniProt Q05397). The test is described as follows: small-molecule microarray binders of FAK, primary screen, biochemical, 635/667 nm fluorescence, BSA, DTT (AID 1130).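 Further: composite of spot emission at 667 nm and signal to noise over triplicate slides.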 Particulars: PTK2 binding, 635 nm fluorescence, higher = more signal.
Sequence of Focal adhesion kinase 1 (Homo sapiens) (Q05397 whole entry, looked up): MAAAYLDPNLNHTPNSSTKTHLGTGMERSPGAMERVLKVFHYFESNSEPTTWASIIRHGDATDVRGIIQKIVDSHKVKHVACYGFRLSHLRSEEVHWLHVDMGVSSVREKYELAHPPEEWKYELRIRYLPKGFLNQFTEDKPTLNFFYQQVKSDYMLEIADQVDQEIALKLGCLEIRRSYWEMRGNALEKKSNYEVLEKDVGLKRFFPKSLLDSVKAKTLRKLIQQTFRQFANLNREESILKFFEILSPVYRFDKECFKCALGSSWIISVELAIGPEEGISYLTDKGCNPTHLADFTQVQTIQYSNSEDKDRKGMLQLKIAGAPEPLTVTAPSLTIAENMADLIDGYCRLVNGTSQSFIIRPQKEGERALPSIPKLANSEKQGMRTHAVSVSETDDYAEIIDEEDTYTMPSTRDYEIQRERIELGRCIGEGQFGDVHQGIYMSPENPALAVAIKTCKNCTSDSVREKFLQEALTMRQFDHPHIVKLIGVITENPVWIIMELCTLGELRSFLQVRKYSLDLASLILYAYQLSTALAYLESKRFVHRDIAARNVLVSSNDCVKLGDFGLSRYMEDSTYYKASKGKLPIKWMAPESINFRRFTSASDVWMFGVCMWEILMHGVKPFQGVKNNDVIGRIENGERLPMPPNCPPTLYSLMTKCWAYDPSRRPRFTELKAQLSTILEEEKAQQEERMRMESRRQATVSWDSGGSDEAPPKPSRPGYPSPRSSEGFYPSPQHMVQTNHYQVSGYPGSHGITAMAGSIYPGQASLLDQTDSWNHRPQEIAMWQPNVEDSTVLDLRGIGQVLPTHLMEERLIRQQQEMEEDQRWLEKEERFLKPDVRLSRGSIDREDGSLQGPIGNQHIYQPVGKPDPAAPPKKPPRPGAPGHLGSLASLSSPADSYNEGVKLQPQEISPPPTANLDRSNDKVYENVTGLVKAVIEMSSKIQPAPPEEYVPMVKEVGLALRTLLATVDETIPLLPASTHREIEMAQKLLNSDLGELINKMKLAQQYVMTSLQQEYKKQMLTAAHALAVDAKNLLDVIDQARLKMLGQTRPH
Test [12] concerns Fibrinogen (Alexa647-labelled). Put plainly: fibrinogen binders on compound microarrays, profiling panel, artefact control for SMM control-protein annotation, biochemical, small-molecule microarray, 635/667 nm fluorescence (AID 1131).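 Further: z-score merges 667 nm fluorescence with per-spot signal-to-noise over triplicate slides.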 The conditions noted are these: fibrinogen-A647 binding fluorescence, higher = more signal.
The target in test [13] is Follistatin (Homo sapiens) (UniProt P19883). The test is described as follows: follistatin binders on small-molecule microarrays, primary screen, biochemical, small-molecule microarray, 635/667 nm fluorescence (AID 1132). The conditions noted are these: FST binding, 635 nm fluorescence, higher = more signal.
Sequence of Follistatin (Homo sapiens) (P19883 whole entry, looked up): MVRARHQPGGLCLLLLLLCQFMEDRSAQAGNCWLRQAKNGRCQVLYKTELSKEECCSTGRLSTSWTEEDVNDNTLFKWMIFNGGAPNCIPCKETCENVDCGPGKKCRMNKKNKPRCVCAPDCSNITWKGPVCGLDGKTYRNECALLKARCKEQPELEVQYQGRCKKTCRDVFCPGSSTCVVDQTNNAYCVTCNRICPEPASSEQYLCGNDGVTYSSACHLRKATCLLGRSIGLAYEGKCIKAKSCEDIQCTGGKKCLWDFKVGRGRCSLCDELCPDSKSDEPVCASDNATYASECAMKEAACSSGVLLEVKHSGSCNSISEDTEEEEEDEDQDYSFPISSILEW
Test [14] concerns the target Fibroblast growth factor 2 (Homo sapiens) (UniProt P09038). The test is described as follows: FGF2 binders on small-molecule microarrays, primary screen, biochemical, small-molecule microarray, 635/667 nm fluorescence (AID 1133). Particulars: small-molecule microarray binding, FGF2, fluorescence 635/667; higher = more signal.
Test [15] is described as follows: mitochondrial membrane potential change in A549 cells, profiling panel, cell-based, JC-1 fluorescence, basal, 24 h, 100 nL (AID 1138).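 Further: A549 lung adenocarcinoma cells under basal conditions with no added stimulus; test concentration not given here.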 Particulars: higher = more signal.
In another test the test system is Lefty1. Put plainly: Lefty1 binders on small-molecule microarrays, primary screen, biochemical, small-molecule microarray, 635/667 nm fluorescence (AID 1139). The conditions noted are these: small-molecule microarray binding, fluorescence 635/667; higher = more signal.
Test [16] relates to wheat germ agglutinin (Triticum aestivum), Alexa647-labelled. Put plainly: wheat germ agglutinin binders on compound microarrays, profiling panel, artefact control for SMM control-protein annotation, biochemical, small-molecule microarray, 635/667 nm fluorescence (AID 1140).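 Further: score merges 667 nm feature emission with signal to noise over triplicate slides.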 Particulars: WGA-A647 binding, 635 nm fluorescence, higher = more signal.
In test [17] the target is Luciferin 4-monooxygenase (Photinus pyralis) (UniProt P08659). The test is described as follows: firefly luciferase enzyme inhibitors, primary screen, biochemical, luminescence, purified enzyme, 2006 set (AID 1141).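 Further: cell-free assay with purified firefly luciferase at 100 ng per well in PBS; test concentration not given here.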 The conditions noted are these: SteadyGlo luminescence, 30 min, higher = more signal, called active from +8 up or from −8 down.
Sequence of Luciferin 4-monooxygenase (Photinus pyralis) (P08659 whole entry, looked up): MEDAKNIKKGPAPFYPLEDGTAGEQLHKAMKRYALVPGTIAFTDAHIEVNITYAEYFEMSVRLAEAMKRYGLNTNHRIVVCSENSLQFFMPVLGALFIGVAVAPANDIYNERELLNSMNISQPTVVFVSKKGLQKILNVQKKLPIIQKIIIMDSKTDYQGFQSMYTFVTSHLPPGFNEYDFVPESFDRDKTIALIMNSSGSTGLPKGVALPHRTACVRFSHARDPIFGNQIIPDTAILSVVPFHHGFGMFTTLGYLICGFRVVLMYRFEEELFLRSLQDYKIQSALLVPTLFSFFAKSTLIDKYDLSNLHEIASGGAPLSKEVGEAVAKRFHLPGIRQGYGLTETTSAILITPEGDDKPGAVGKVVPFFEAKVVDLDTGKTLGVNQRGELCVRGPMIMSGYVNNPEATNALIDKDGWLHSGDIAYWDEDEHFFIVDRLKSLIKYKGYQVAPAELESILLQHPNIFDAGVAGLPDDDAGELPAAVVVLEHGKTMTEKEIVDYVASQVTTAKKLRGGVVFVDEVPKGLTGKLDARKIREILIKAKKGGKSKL

Sequence of Fibroblast growth factor 2 (Homo sapiens) (P09038 whole entry, looked up): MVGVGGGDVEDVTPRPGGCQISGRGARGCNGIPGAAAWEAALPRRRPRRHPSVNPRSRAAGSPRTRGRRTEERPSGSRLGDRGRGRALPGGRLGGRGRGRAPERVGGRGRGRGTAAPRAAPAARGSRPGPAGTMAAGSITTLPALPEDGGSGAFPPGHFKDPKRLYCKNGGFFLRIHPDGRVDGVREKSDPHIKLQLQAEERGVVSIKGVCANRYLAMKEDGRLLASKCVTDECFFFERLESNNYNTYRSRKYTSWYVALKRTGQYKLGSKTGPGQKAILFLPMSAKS
Sequence of Albumin (Bos taurus) (P02769 whole entry, looked up): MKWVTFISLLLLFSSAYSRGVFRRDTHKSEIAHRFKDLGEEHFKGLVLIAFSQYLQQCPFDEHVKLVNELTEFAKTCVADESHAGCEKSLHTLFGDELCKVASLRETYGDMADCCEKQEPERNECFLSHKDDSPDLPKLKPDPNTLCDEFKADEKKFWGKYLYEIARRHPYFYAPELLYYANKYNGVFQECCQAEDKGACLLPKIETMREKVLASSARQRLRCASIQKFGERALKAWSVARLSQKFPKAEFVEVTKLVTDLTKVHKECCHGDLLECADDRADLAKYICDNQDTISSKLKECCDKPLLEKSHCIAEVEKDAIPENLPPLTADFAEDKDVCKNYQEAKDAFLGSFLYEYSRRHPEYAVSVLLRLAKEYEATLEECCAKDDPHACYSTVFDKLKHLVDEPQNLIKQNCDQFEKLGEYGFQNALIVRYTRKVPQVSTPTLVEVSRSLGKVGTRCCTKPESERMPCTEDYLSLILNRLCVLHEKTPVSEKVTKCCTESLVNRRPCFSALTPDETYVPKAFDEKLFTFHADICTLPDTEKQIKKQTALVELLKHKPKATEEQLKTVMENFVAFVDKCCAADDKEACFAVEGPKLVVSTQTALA

`CC(=O)OC[C@H]1O[C@H](CCON=C(C)CCN2CCc3nc(-c4ccccc4)c(-c4ccccc4)cc3C2)C=C[C@@H]1OC(C)=O`: the composite z-score was 0.768 with Albumin (Bos taurus); 0.146 in [2]; -0.0877 in [3]; 0.181 in [4]; 0.761 in test [5]; 0.466 in test [6]. The composite z-score is 0.975 in the test on Sam68 (KHDRBS1); -0.0682 in test [7]; -0.0278 in test [8]; -0.437 in [9]; 0.0723 in test [10]; 0.186 in test [11]. For the same compound, the composite z-score in [12] was 0.476; in test [13] it was 0.129; in test [14] it was -0.138; with Lefty1, 0.172; in [16] it was 0.563. Moreover, the composite Z-score in test [1] was 0.607 (inactive). The z-score in [15] was 1.15; in test [17], 0.938 (inactive).

As to `CO[C@@H]1COC(=O)[C@H](C)NC(=O)[C@@H](C)COC(=O)CCC[C@H]1C`, the composite z-score with Albumin (Bos taurus) was -0.163; in test [2], 0.111; in test [3], -0.161; in test [4], 0.409; in [5], 0.421; in [6] it was -0.0546. In addition, the composite z-score is 0.769 in the test with Sam68 (KHDRBS1); 0.777 in test [7]; -0.288 in test [8]; -0.356 in [9]; 0.0754 in test [10]; 0.574 in test [11]. Moreover, the composite z-score in test [12] is -0.796; in test [13] it was 0.775; in test [14], 0.851; in the test on Lefty1 it was 0.784; in [16], 0.405. Further, the composite Z-score in test [1] was -0.0735 (inactive). Also, the z-score in test [15] was -0.816; in test [17], 0.981 (inactive).

As for `CCOC(=O)CCN1C(=O)[C@H]2[C@H]3[C@H](O)[C@H](O)CC(=NOC[C@@H](O)COCc4ccco4)[C@H]3CC[C@H]2C1=O`, the composite z-score in the test with Albumin (Bos taurus) is 0.494; in test [2] it was 0.0059; in test [3], -0.171; in [4], 0.0762; in test [5], -0.128; in [6] it was 0.0706. Besides, the composite z-score in the test on Sam68 (KHDRBS1) was 1.32; in test [7] it was -0.173; in [8] it was 0.66; in test [9], 0.659; in test [10], 0.785; in [11], 0.857. Further, the composite z-score in [12] worked out at 0.894; in test [13], 0.938; in test [14] it was 0.229; with Lefty1 it was 0.863; in test [16], 0.288. Further, the composite Z-score in [1] was -0.0692 (inactive). Also, the z-score in test [15] was -1.06; in test [17] it was 0.586 (inactive).

In the case of `CC(=O)OC[C@H]1O[C@H](CCON=C[C@@H](C)[C@H](OCc2ccccc2)C(C)C)C=C[C@@H]1OC(C)=O`, the composite z-score with Albumin (Bos taurus) was 0.0841; in test [2], 0.214; in test [3], -0.0716; in [4], -0.249; in test [5] it was -0.039; in [6], 0.148. In addition, the composite z-score is 0.997 in the test on Sam68 (KHDRBS1); 0.755 in test [7]; 0.0066 in test [8]; -0.508 in test [9]; 0.193 in test [10]; -0.101 in test [11]. The composite z-score in test [12] stood at 0.797; in [13], 0.319; in [14], 0.274; with Lefty1, 0.325; in test [16] it was 0.156. In test [1], the composite Z-score is -0.313 (inactive). The z-score in [15] is -0.808; in test [17], 1.26 (inactive).

As for `C[C@@H](c1ccccc1)N1C(=O)[C@H]2[C@H]3[C@H](O)[C@H](O)CC(=NOC[C@@H](O)COCc4ccco4)[C@@H]3CC[C@H]2C1=O`, the composite z-score in the test with Albumin (Bos taurus) was 0.819; in test [2], -0.161; in [3], -0.185; in test [4] it was 0.279; in [5], -0.359; in test [6] it was -0.254. For the same compound, the composite z-score in the test on Sam68 (KHDRBS1) is -0.779; in test [7], -0.727; in test [8], -1.07; in test [9], -0.623; in test [10] it was -0.604; in test [11], 0.126. In addition, the composite z-score in [12] was 0.448; in test [13] it was -0.761; in test [14], -0.728; with Lefty1, -0.809; in test [16], 0.112. Also, the composite Z-score in test [1] was 0.528 (inactive). Besides, the z-score in [15] was -0.62; in test [17] it was 0.558 (inactive).
